{
  "source": "ChEMBL document CHEMBL1201862",
  "about": "“PubChem BioAssay data set” (2004)",
  "data": [
    {"test": "A High Throughput Confirmatory Assay used to Identify Novel Compounds that Inhibit Mycobacterium Tuberculosis in the absence of Glycerol using Purified and Synthesized Compounds (6).; call rule not given here", "assay_type": "functional", "values": [
      {"smiles": "COc1c(N2CCNC(C)C2)c(F)cc2c(=O)c(C(=O)O)cn(C3CC3)c12", "note": "(centres undefined)", "IC90": "> 0.17 µM (active)"},
      {"smiles": "CC(C)/N=c1\\cc2n(-c3ccc(Cl)cc3)c3ccccc3nc-2cc1Nc1ccc(Cl)cc1", "IC90": "> 0.23 µM (active)"},
      {"smiles": "CO[C@H]1/C=C/O[C@@]2(C)Oc3c(C)c(O)c4c(O)c(c(C=NN5CCN(C)CC5)c(O)c4c3C2=O)NC(=O)/C(C)=C\\C=C\\[C@H](C)[C@H](O)[C@@H](C)[C@@H](O)[C@@H](C)[C@H](OC(C)=O)[C@@H]1C", "IC90": "> 0.02 µM (active)"},
      {"smiles": "CC[N+](C)(CC)CCCCOc1ccc2c(c1)C(=O)c1cc(OCCCC[N+](C)(CC)CC)ccc1-2", "IC90": "> 2.7 µM (active)"}
    ]}
  ]
}
